PubChem BioAssay (NCI)
The panel holds about 79,000 compounds, 15% with a hit somewhere; the sample as a whole holds those more often. Activity calls are given as the source filed them. No stated cut-off is given here; in the data, active means growth inhibition above about 70%; inactive means the rest.

Legend:
[1] = NCI Yeast Anticancer Drug Screen. Data for the rad52 strain (AID 147);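 further: 0% = growth of vehicle-treated control cultures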; conditions: S. cerevisiae rad52 mutant growth inhibition, stronger effect = higher value
Procedure, shortened: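 The repair-mutant yeast strain was incubated with compounds, then growth was read and inhibition derived relative to vehicle.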

[2] = NCI Yeast Anticancer Drug Screen. Data for the wt1 strain (AID 149);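 further: 0% = growth of vehicle-treated wt1 cultures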; conditions: S. cerevisiae wt1 strain (SPY 50644) growth inhibition, stronger effect = higher value
Procedure, shortened: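 Measured: growth of wt1 yeast under compound versus vehicle treatment, reported as inhibition.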

[3] = NCI Yeast Anticancer Drug Screen. Data for the rad50EPP+ strain (AID 151);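 further: 0% = growth of vehicle-treated control cultures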; conditions: S. cerevisiae rad50 mutant strain, stronger effect = higher value
Procedure, shortened: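 Vehicle-normalised growth inhibition; rad50EPP+ yeast strain, altered in DNA damage repair, compound-treated.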

[4] = NCI Yeast Anticancer Drug Screen. Data for the mgt1 strain (AID 153); conditions: S. cerevisiae mgt1 mutant growth inhibition, stronger effect = higher value
Procedure, shortened: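 Vehicle-normalized growth inhibition is determined in mgt1 yeast, a strain selected for a defined alteration in DNA repair or cell cycle control.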

[5] = NCI Yeast Anticancer Drug Screen. Data for the rad50 strain (AID 155);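 further: 0% = growth of vehicle-only cultures of the same strain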; conditions: S. cerevisiae rad50 strain growth inhibition, stronger effect = higher value
Procedure, shortened: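 Growth of the mutant yeast was measured after compound exposure and referenced to vehicle-treated cultures.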

[6] = NCI Yeast Anticancer Drug Screen. Data for the mec2-1 strain (AID 157); conditions: S. cerevisiae mec2-1 strain, stronger effect = higher value
Procedure, shortened: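 Mutant yeast (mec2-1) grown with compound; growth inhibition relative to vehicle control reported.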

[7] = NCI Yeast Anticancer Drug Screen. Data for the sgs1 mgt1 strain (AID 161);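 further: 0% = growth of cultures given vehicle only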; conditions: S. cerevisiae sgs1 mgt1 strain, stronger effect = higher value
Procedure, shortened: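 Percent growth inhibition was derived by comparing compound-exposed mutant yeast with vehicle-exposed cultures. The strain carries alterations in DNA damage repair.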

[8] = NCI Yeast Anticancer Drug Screen. Data for the CLN2oe strain (AID 163);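 further: 0% = growth of vehicle-only control cultures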; conditions: S. cerevisiae CLN2oe strain, stronger effect = higher value
Procedure, shortened: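 Compounds are applied to yeast harbouring a defined cell-cycle control change; reduced growth compared with vehicle-treated controls gives the value.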

[9] = NCI Yeast Anticancer Drug Screen. Data for the cln2 rad14 strain (AID 165);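 further: 0% = growth equal to vehicle treated cultures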; conditions: S. cerevisiae cln2 rad14 strain, stronger effect = higher value
Procedure, shortened: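 Readout is yeast growth inhibition versus vehicle-treated controls, using a strain with cln2 and rad14 alterations exposed to compound.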

[10] = NCI Yeast Anticancer Drug Screen. Data for the bub3 strain (AID 167); conditions: S. cerevisiae bub3 mutant strain, stronger effect = higher value
Procedure, shortened: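 Whole-cell yeast assay. The mutant strain was incubated with compounds, and growth inhibition was determined by comparison with vehicle-treated cells.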

[11] = NCI Yeast Anticancer Drug Screen. Data for the wt2 strain (AID 169);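 further: 0% = growth of vehicle-treated yeast cultures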; conditions: S. cerevisiae wt2 strain growth inhibition, stronger effect = higher value
Procedure, shortened: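 Against vehicle-treated controls, the growth of yeast exposed to each compound was compared, and the inhibition was recorded.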

[12] = NCI Yeast Anticancer Drug Screen. Data for the mlh1 strain (AID 171);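 further: 0% = growth of vehicle-treated control cultures of the same strain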; conditions: S. cerevisiae mlh1 strain growth inhibition, stronger effect = higher value
Procedure, shortened: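 Measured: yeast growth. Reference: vehicle-treated controls. Organism: strain with a defined alteration affecting DNA damage repair or cell cycle control, treated with compound.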

[13] = NCI Yeast Anticancer Drug Screen. Data for the sgs1 strain (AID 173);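 further: 0% = growth of vehicle-only control cultures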; conditions: S. cerevisiae sgs1 mutant, stronger effect = higher value
Procedure, shortened: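 Each compound was added to cultures of the altered yeast strain. Growth was recorded, and inhibition was derived by comparison with vehicle controls.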

[14] = NCI Yeast Anticancer Drug Screen. Data for the mlh1 rad18 strain (AID 175); conditions: S. cerevisiae mlh1 rad18 strain growth inhibition, stronger effect = higher value
Procedure, shortened: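 Genetically defined yeast (DNA repair-deficient) exposed to compounds; growth inhibition determined relative to vehicle.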

[15] = NCI Yeast Anticancer Drug Screen. Data for the rad18 strain (AID 177); conditions: S. cerevisiae rad18 mutant growth inhibition, stronger effect = higher value
Procedure, shortened: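 Vehicle-treated cultures served as the baseline for scoring compound-induced growth inhibition in DNA-repair-mutant yeast.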

[16] = NCI Yeast Anticancer Drug Screen. Data for the rad14 strain (AID 159);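 further: 0% = growth of vehicle-treated control cultures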; conditions: S. cerevisiae rad14 strain growth inhibition, stronger effect = higher value
Procedure, shortened: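 Here, inhibition of yeast growth was measured after compound exposure, using a strain with a genetic defect in DNA damage repair and vehicle-treated cultures as the reference.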

[17] = at 5.0 µM (retest, dose inferred, filed as 0.5)
[18] = at 50.0 µM (retest, dose inferred, filed as 5.0)

Measured: growth inhibition

COc1ccc(C(C)c2cc3c(cc2OC(C)O)OCO3)cc1 (stereo not drawn)
inactive: [1]; at 1.2 µM -2% | [1]; at 3.7 µM -3% | [1]; at 11.0 µM -1% | [1]; at 33.0 µM 1% | [2]; at 1.2 µM -2% | [2]; at 3.7 µM -3% | [2]; at 11.0 µM -4% | [2]; at 33.0 µM -4% | [3]; at 1.2 µM 0% | [3]; at 3.7 µM 15% | [3]; at 11.0 µM 15% | [3]; at 33.0 µM 33% | [3]; at 100.0 µM 36% | [4]; at 1.2 µM -3% | [4]; at 3.7 µM -2% | [4]; at 11.0 µM -3% | [4]; at 33.0 µM -2% | [5]; at 1.2 µM -6% | [5]; at 3.7 µM -46% | [5]; [17] 4% | [5]; at 11.0 µM 26% | [5]; at 33.0 µM 3% | [5]; [18] 11% | [5]; at 50.0 µM 18.8% | [6]; at 1.2 µM -3% | [6]; at 3.7 µM -2% | [6]; [17] 3% | [6]; at 11.0 µM -1% | [6]; at 33.0 µM -2% | [6]; [18] 31% | [6]; at 50.0 µM 0.2% | [7]; [17] 2% | [7]; [18] 37% | [7]; at 50.0 µM 58.5% | [8]; at 1.2 µM 4% | [8]; at 3.7 µM 1% | [8]; at 11.0 µM 2% | [8]; at 33.0 µM 1% | [8]; at 100.0 µM 38% | [9]; [17] 3% | [9]; [18] 1% | [9]; at 50.0 µM -31.5% | [10]; at 1.2 µM 0% | [10]; at 3.7 µM 6% | [10]; [17] 7% | [10]; at 11.0 µM 20% | [10]; at 33.0 µM 43% | [10]; [18] 52% | [10]; at 50.0 µM 25.4% | [10]; at 100.0 µM 64% | [11]; at 1.2 µM 3% | [11]; at 3.7 µM -1% | [11]; at 11.0 µM -2% | [11]; at 33.0 µM -2% | [11]; at 100.0 µM 32% | [12]; at 1.2 µM -2% | [12]; at 3.7 µM -3% | [12]; at 11.0 µM -1% | [12]; at 33.0 µM 1% | [13]; at 1.2 µM -3% | [13]; at 3.7 µM -1% | [13]; at 11.0 µM 5% | [13]; at 33.0 µM 25% | [14]; [17] -1% | [14]; [18] 52% | [14]; at 50.0 µM 50.6% | [15]; at 1.2 µM -2% | [15]; at 3.7 µM 4% | [15]; at 11.0 µM 7% | [15]; at 33.0 µM 18%
active: [1]; at 100.0 µM 89% | [2]; at 100.0 µM 88% | [4]; at 100.0 µM 95% | [5]; at 100.0 µM 96% | [6]; at 100.0 µM 87% | [12]; at 100.0 µM 92% | [13]; at 100.0 µM 92% | [15]; at 100.0 µM 90%

O=C(Nc1ccc(Cl)cc1)c1cc2cc(N=Nc3ccccc3Cl)ccc2oc1=O
active: [1]; at 33.0 µM 89% | [1]; at 100.0 µM 92% | [2]; at 33.0 µM 72% | [2]; at 100.0 µM 93% | [3]; at 3.7 µM 75% | [3]; at 11.0 µM 89% | [3]; at 33.0 µM 90% | [3]; at 100.0 µM 86% | [4]; at 33.0 µM 92% | [4]; at 100.0 µM 95% | [5]; at 33.0 µM 84% | [5]; at 50.0 µM 88.8% | [5]; at 100.0 µM 90% | [6]; at 33.0 µM 94% | [6]; at 50.0 µM 88.5% | [6]; at 100.0 µM 95% | [16]; at 33.0 µM 95% | [16]; at 100.0 µM 94% | [8]; at 33.0 µM 89% | [8]; at 100.0 µM 92% | [9]; at 50.0 µM 82.8% | [10]; at 33.0 µM 93% | [10]; at 50.0 µM 86.2% | [10]; at 100.0 µM 93% | [11]; at 33.0 µM 91% | [11]; at 100.0 µM 94% | [12]; at 33.0 µM 95% | [12]; at 100.0 µM 95% | [13]; at 11.0 µM 70% | [13]; at 33.0 µM 93% | [13]; at 100.0 µM 92% | [14]; at 50.0 µM 85.4% | [15]; at 33.0 µM 92% | [15]; at 100.0 µM 91%
inactive: [1]; at 1.2 µM 8% | [1]; at 3.7 µM 25% | [1]; at 11.0 µM 58% | [2]; at 1.2 µM 3% | [2]; at 3.7 µM 8% | [2]; at 11.0 µM 26% | [3]; at 1.2 µM 39% | [4]; at 1.2 µM 3% | [4]; at 3.7 µM 11% | [4]; at 11.0 µM 48% | [5]; at 1.2 µM 4% | [5]; at 3.7 µM 13% | [5]; [17] 54% | [5]; at 11.0 µM 38% | [5]; [18] 54% | [6]; at 1.2 µM 3% | [6]; at 3.7 µM 10% | [6]; [17] 7% | [6]; at 11.0 µM 40% | [6]; [18] 7% | [16]; at 1.2 µM 4% | [16]; at 3.7 µM 5% | [16]; at 11.0 µM 62% | [8]; at 1.2 µM 3% | [8]; at 3.7 µM 13% | [8]; at 11.0 µM 40% | [9]; [17] 12% | [9]; [18] 12% | [10]; at 1.2 µM -14% | [10]; at 3.7 µM -19% | [10]; [17] 13% | [10]; at 11.0 µM 26% | [10]; [18] 13% | [11]; at 1.2 µM 5% | [11]; at 3.7 µM 15% | [11]; at 11.0 µM 57% | [12]; at 1.2 µM 1% | [12]; at 3.7 µM 7% | [12]; at 11.0 µM 38% | [13]; at 1.2 µM 11% | [13]; at 3.7 µM 24% | [14]; [17] 23% | [14]; [18] 23% | [15]; at 1.2 µM 4% | [15]; at 3.7 µM 24% | [15]; at 11.0 µM 68%
